From PubChem BioAssay
HIV RNase H inh-1: inhibitors of HIV-1 reverse transcriptase RNase H; P04585; RT-RNase H RNA/DNA duplex cleavage, fluorescence; inhibition, % at 10 µM; hit rate 1.9% among 65,000; AID 565; in the data active = inhibition above about 50%
HIV RNase H inh-2: confirmation of HIV-1 reverse transcriptase RNase H inhibitors. shares compounds with HIV RNase H inh-1. Recombinant RT RNase H, fluorescent RNA/DNA duplex cleavage. inhibition, % at 10 µM. hit rate 39% among 1,000; in the data active = inhibition above about 48%; inconclusive = no clear call, values can overlap the other calls
* marks the source's active call; other numbers are inactive results; ? = inconclusive. The full list was thinned out, with hits kept by preference.

SMILES	HIV RNase H inh-1	others
CCS(=O)(=O)c1ccc2oc(Nc3ccccc3C)nc2c1	-12
CCN(CCNC(=O)Nc1ccc(Cl)cc1)c1ccccc1	-43
CC1CCN(C(=O)CSc2nnc(Cn3c(=O)sc4ccccc43)n2C)CC1	-11
O=c1c2ccccc2n2cnnc2n1-c1ccccc1	-14
O=c1[nH]c2cc3c(cc2cc1CN(CC1CCCO1)S(=O)(=O)c1ccccc1)OCCO3 (stereo not given)	-9
CCc1cc(C(=O)COc2ccccc2F)c(O)cc1O	-22
Cc1cccc2cc(C(c3nnnn3C3CCCC3)N3CCOCC3)c(=O)[nH]c12 (stereo not given)	0
CCS(=O)(=O)n1nc(-c2ccco2)nc1SC	-3
CS(=O)(=O)N(CC(=O)NCCC1=CCCCC1)c1ccc2c(c1)OCO2	-23
O=C(Cc1cccs1)Nc1nnc(CCc2ccccc2)s1	-7
CN(C(=O)c1cnccn1)c1nnc(-c2cccnc2)s1	-7
CS(=O)(=O)N(CC(=O)Nc1cccnc1)c1ccc2c(c1)OCO2	3
CC(=O)N1CCN(c2ccc(NCc3ccc(C)cc3)cc2)CC1	0
Nc1nc(-c2ccco2)c(-c2ccco2)s1	-6
CCc1nnc(NC(=O)c2ccc(S(=O)(=O)N(CC)Cc3ccccc3)cc2)o1	22
COc1ccc(-c2nc3nc(C)cc(C)n3n2)cc1	-9
CCC1CCCCN1C(=O)Cn1c(C(=O)OC)cc2ccsc21 (stereo not given)	-7
Cc1ccc(-n2c(Cc3cccn3C)nnc2SCC(=O)NCc2ccc3c(c2)OCO3)cc1	-7
COc1ccc(-c2ocnc2C(=O)Nc2ccccc2N2CCCCC2)cc1	76*	HIV RNase H inh-2=45
CCCCCn1c(SCCCC)nc2c1c(=O)[nH]c(=O)n2C	71*	HIV RNase H inh-2=61*
Cn1c(=O)[nH]c(=O)c2c1nc(N1CCCCC1)n2CCSc1ncccn1	-8
CCOC(=O)c1c(N)sc2c1CCC1C(=O)N(C3CCCCC3)C(=O)C21 (stereo not given)	74*	HIV RNase H inh-2=68*
CCN(CC(=O)Nc1ccc2c(c1)OCCO2)c1nc(-c2cccnc2)nc2ccccc12	-25
COc1cc(-c2nn3c(COc4ccccc4)nnc3s2)cc(OC)c1OC	71*	HIV RNase H inh-2=29
CCOc1ccc(C(=O)CN2CCN(S(=O)(=O)c3ccc(OC)cc3)CC2)cc1	-1
SMILES	HIV RNase H inh-1	others
NS(=O)(=O)c1ccc(NC(=O)c2ccccc2C(=O)N2CCCCC2)cc1	76*	HIV RNase H inh-2=14
Cc1cc(NC(=O)CSc2nc3c(c(-c4cccnc4)c2C#N)CCC3)no1	-3
Cc1ccc(N2C(=O)c3sc4nnc(C)c(=O)n4c3C2=O)cc1	0
CN1CCN(C(=O)c2ccc3c(=O)n(Cc4ccc(Cl)cc4)c(=S)[nH]c3c2)CC1	-5
COc1cccc2c1NC(C(=O)O)C1CC=CC21 (stereo not given)	-3
COc1ccc(Cn2nnnc2C(c2ccccc2OC)N2CCC(C(N)=O)CC2)cc1 (stereo not given)	0
C=CCOc1ccc(CC2C(=O)N(C)C(=O)N(C)C2=O)cc1	56*	HIV RNase H inh-2=88*
O=C(NCCCn1ccnc1)C(Cc1ccccc1)N1C(=O)c2ccccc2C1=O (stereo not given)	55*	HIV RNase H inh-2=35
N#Cc1c(NC(=O)c2nc3ncccn3n2)sc2c1CCCCC2	2
O=C(NCCc1c[nH]c2ccccc12)C1Cc2ccccc2CN1C(=O)c1ccco1 (stereo not given)	9
Cc1cccc(NC(=O)CSc2nnc(-c3ccc(S(=O)(=O)N4CCOCC4)cc3)n2C)c1	-16
CC(=O)NC(=O)Nc1sc(=S)n(C)c1C	17
CCc1nnc(NC(=O)CSc2nnc(-c3ccc(O)cc3)n2-c2ccccc2)s1	0
Nc1ccc(-c2nc3ccc(N)cc3o2)cc1	-12
CCOc1ccccc1N1CCN(S(=O)(=O)c2cccs2)CC1	-9
COc1ccc(C2C(C#N)=C(N)OC(C(C)(C)C)=C2C#N)cc1OC (stereo not given)	-2
COc1ccc(/C(O)=C2/C(=O)C(=O)N(CCCN(C)C)C2c2ccccc2)cc1Cl (stereo not given)	-2
CC(C)c1ccc(O)c(N)c1	58*	HIV RNase H inh-2=-13
O=C(CN1CCN(S(=O)(=O)c2ccc(Br)cc2)CC1)Nc1ccc2c(c1)OCCO2	-3
CCOc1ccc(C2=Nn3c(nnc3-c3ccccc3OC)SC2)cc1	3
CC(=O)NC(c1ccco1)c1ccc2cccnc2c1O (stereo not given)	-6
CC(=O)c1cc(C#N)c(SCCC(C)C)nc1C	-18
O=C(Nc1ccc2c(c1)oc1ccccc12)c1ccc2c(c1)OCO2	27
CC1CCCCC1NS(=O)(=O)c1ccc(S(=O)(=O)NCc2ccncc2)cc1 (stereo not given)	-3
Cc1cccc(-n2ccnc2SCC(=O)Nc2cc(C)on2)c1	-43
SMILES	HIV RNase H inh-1	others
CC1(c2ccc(Cl)cc2Cl)OCC(Cn2ccnc2)O1 (stereo not given)	-10
COc1ccccc1-c1nn2c(-c3ccccc3Cl)nnc2s1	-2
CCOC(=O)c1c(NC(N)=O)sc(C)c1C	-24
C=CCn1c(=O)n(CCOC)c(=O)c2sc3ccccc3c21	-40
c1ccc(-c2nn3c(-c4ccccc4)nnc3s2)cc1	-27
COC(=O)C1=C(NC(=O)c2ccc(C)c(C)c2)CCS1	8
CCOc1ccc(-c2nn3c(-c4ccc(OC)cc4)nnc3s2)cc1	-1
O=C(c1coc(=O)c2ccccc12)N1CCN(Cc2ccccc2)CC1	-10
COc1cccc(C2CC(=O)N3CN(c4ccccc4F)CSC3=C2C#N)c1 (stereo not given)	76*	HIV RNase H inh-2=12
O=C(C1CCCN(Cc2ccccc2Br)C1)N1CCCCC1 (stereo not given)	-1
Clc1ccc(-c2nn3c(-c4ccncc4)nnc3s2)c(Cl)c1	0
c1ccc(OCc2nn3c(-c4ccncc4)nnc3s2)cc1	-19
Cc1ccc(/C=c2\sc3nc(-c4ccccc4Br)nn3c2=O)o1	51*
Cc1ccc(/C=c2\sc3nc(-c4ccco4)nn3c2=O)o1	30
Cc1cccc(NC(=O)CSc2nnc(-c3ccncc3)n2C)c1	-4
O=C(Nc1sccc1C(=O)N1CCOCC1)c1cccnc1	6
CCc1nnc(NC(=O)c2c(O)c3cccc4c3n(c2=O)CC4)s1	-6
Cc1cc(NC(=O)c2ccc(S(=O)(=O)N3CCOCC3)cc2)nc2c1c(=O)oc1ccccc12	41
N#CC1=C2SCN(Cc3ccccc3)CN2C(=O)CC1c1ccc2c(c1)OCO2 (stereo not given)	-25
COc1ccc(NCc2nnc(SCC#N)n2-c2ccccc2OC)cc1	-7
Cc1occc1-c1nnc(SCC(=O)c2cc3ccccc3oc2=O)o1	18
COc1ccc(-n2c(C)cc(C(=O)CSc3nnc(-c4ccoc4C)n3C)c2C)cc1	1
O=C1CCc2cc(S(=O)(=O)N3CCC(C(=O)NC4CCCc5ccccc54)CC3)ccc2N1 (stereo not given)	-7
c1ccc(-c2ccc(-c3ccccn3)nn2)nc1	83*	HIV RNase H inh-2=77*
COc1ccc(-c2c3c([nH]c(=S)c2C#N)CCC3)cc1	81*	HIV RNase H inh-2=25
O=S(=O)(NCCSc1ccccc1)c1cccs1	-53
CCCSc1nc(C)c(-c2csc(C(C#N)=C3CCCC3)n2)cc1C#N	58*	HIV RNase H inh-2=4
Cc1c(C#N)c2ccccc2n1CC(=O)O	-7
